# Experimental data from PubChem BioAssay AID1942 (Johns Hopkins Ion Channel Center, 2009).
# About 580 (24%) of roughly 2,400 compounds were called active.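 Rule for the calls: active = activity change at or above the mean plus 3 SD of buffer wells without dofetilide, per plate; inactive = the rest.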 The list is a sample of the results.
# Biological target: Potassium voltage-gated channel subfamily KQT member 2 (Rattus norvegicus) (UniProt O88943)
# Assay: KCNQ2 potentiation in CHO cells – cell-based, FluxOR thallium flux, counter-screen for hERG block protector project, confirmation (AID 1942);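 note: normalized value minus buffer-control mean plus three SD of buffer wells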
# Conditions: FluxOR thallium flux fluorescence, at 10 µM, hits give high values
# Potassium voltage-gated channel subfamily KQT member 2 (Rattus norvegicus), sequence (O88943 whole entry, looked up): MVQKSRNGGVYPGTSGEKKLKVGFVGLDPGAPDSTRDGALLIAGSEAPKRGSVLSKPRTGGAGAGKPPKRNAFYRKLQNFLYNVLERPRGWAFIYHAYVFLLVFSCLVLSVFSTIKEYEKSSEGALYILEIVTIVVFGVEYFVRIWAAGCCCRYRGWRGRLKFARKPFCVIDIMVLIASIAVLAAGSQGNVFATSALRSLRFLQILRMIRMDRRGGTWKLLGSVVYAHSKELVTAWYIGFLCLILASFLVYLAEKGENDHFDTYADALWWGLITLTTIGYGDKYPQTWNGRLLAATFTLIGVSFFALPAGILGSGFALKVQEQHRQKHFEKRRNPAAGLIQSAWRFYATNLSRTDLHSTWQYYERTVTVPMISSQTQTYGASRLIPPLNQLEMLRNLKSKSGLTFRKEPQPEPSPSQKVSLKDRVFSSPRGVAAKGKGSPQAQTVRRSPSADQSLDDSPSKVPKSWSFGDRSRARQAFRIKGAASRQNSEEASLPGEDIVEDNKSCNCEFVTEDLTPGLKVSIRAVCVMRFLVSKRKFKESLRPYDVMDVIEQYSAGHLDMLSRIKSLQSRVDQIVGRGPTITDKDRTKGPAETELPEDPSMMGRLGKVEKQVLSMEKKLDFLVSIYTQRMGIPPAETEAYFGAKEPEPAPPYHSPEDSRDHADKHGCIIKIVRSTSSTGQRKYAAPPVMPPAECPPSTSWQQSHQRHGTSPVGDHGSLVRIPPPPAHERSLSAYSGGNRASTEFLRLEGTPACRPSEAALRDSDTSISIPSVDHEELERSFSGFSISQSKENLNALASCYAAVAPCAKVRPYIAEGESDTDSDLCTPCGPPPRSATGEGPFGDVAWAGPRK
row,SMILES,"activity change, less the hit threshold"
1,O=S(=O)(Nc1ccc(Cc2ccncc2)cc1)c1ccc(Cl)c(Cl)c1,-20.9% (inactive)
2,CCOc1ccc2nc(N3C(=O)/C(=C/c4ccccc4)NC3=S)sc2c1,-26.6% (inactive)
3,O=C(NC(=S)NNC(=O)[C@H]1C[C@@H]1c1ccccc1)c1cccc(F)c1,-30.9% (inactive)
4,CCCc1nnc(NC(=O)CN2CCOCC2)s1,-18.7% (inactive)
5,Cc1cc(C(=O)NCCN2C(=O)S/C(=C\c3cccs3)C2=O)ccc1[N+](=O)[O-],-16.8% (inactive)
6,Cc1ccc(C(=O)NC(=S)N2CCN(c3cc(C)ccc3C)CC2)cc1,-8.7% (inactive)
7,CCCNC(=O)N1CCN(S(=O)(=O)c2ccc(C)cc2)CC1,-17.2% (inactive)
8,CCc1nc(C)ccc1OCC(=O)N1CCc2c([nH]c3ccccc23)C1c1ccccn1 (configuration not stated),-18.2% (inactive)
9,CN1CCN(c2ccc(NC(=O)c3ccc(Br)o3)cc2)CC1,-6.3% (inactive)
10,O=C(NC(=S)Nc1nc2c(s1)CSc1ccccc1-2)c1ccccc1,-2.4% (inactive)
11,COc1ccc(C(=O)N(CN2CCCC2=O)c2ccc(C)cc2)cc1,-3.9% (inactive)
12,O=C(COC(=O)c1cc(Br)ccc1O)Nc1cccnc1Cl,-19.3% (inactive)
13,c1ccc(-c2n[nH]c(-c3ccccn3)n2)cc1,5.9% (active)
14,O=C(NCCc1nnc2ccc(NCc3ccc(Cl)cc3)nn12)c1ccccc1,-7.7% (inactive)
15,COc1cccc(-n2nc(C(=O)O)c3ccccc3c2=O)c1,3.7% (active)
16,CCN(CC)c1ccc(/C=c2\sc3nnc(-c4ccccc4Cl)n3c2=O)cc1,-31.7% (inactive)
17,CCN(CC)C(=O)CN1C(=O)c2cccc3cccc(c23)C1=O,-24.8% (inactive)
18,COc1ccc(N2C(=O)/C(=C/c3cccs3)NC2=S)cc1,-15.1% (inactive)
19,CCOc1ccc(N=Nc2cc(C(C)C)ccc2O)cc1,-9.1% (inactive)
20,S=c1nc(SCc2ccccc2)[nH]c2ccccc12,73.5% (active)
21,Cc1cccc(/C=C/C(=O)c2cc(Br)ccc(=O)c2O)c1,3% (active)
22,Nc1ncnc(Oc2cccc3cccnc23)c1[N+](=O)[O-],-25.4% (inactive)
23,O=C(O)C/C(=C\c1cc(Br)cs1)c1nc2ccccc2o1,-8.4% (inactive)
24,Cc1cccc(-n2cc(-c3ccccc3)[nH]c2=S)c1,-16.2% (inactive)
25,CCN1C(=O)/C(=C/N2CCc3ccccc32)SC1=S,-17.3% (inactive)

row,SMILES,"activity change, less the hit threshold"
1,O=C(NC1CCN(c2ncccn2)CC1)c1c(F)cccc1F,-9.6% (inactive)
2,CCCCNC(=S)N/N=C/C1=CCC2CC1C2(C)C (configuration not stated),-17.2% (inactive)
3,Cc1cccc(C)c1NC(=S)NC(=O)c1ccc(Br)o1,66.5% (active)
4,N#Cc1ccc(-c2nc3cc(Cl)ccc3c(=O)n2O)cc1,1.6% (active)
5,O=C(O)CCSc1ncnc2sc(-c3ccccc3)cc12,22.1% (active)
6,CCOc1ccccc1NC(=S)NC(=O)c1ccco1,-5.9% (inactive)
7,O=C(NC(=S)Nc1nc(-c2ccc([N+](=O)[O-])cc2)cs1)c1ccco1,20.1% (active)
8,O=C(NCC1CCCO1)c1ccc2c(=O)n(Cc3ccco3)c(SCC(=O)N3CCCC3)nc2c1 (configuration not stated),3.2% (active)
9,CCn1c(=S)[nH]c2c(c1=O)C(C)(C)Cc1ccccc1-2,35.3% (active)
10,Cc1occc1C(=O)NNC(=S)NC(=O)COc1ccc(Cl)cc1Cl,64.9% (active)
11,Cc1ccc2c(c1)c1c(n2CC(O)Cn2nc(C)c(Br)c2C)CCCC1 (configuration not stated),-17.5% (inactive)
12,CC(C)(C)c1csc(NC(=O)C2=COCCO2)n1,-13% (inactive)
13,COc1cc(-c2nnc(SCC(=O)O)n2-c2ccccc2)cc(OC)c1OC,-13.9% (inactive)
14,CSc1nc(=S)cc(C)[nH]1,-1.9% (inactive)
15,COC(=O)C1=C(C)NC2=C(C(=O)CCC2)C1c1ccc(-c2ccsc2C(=O)OC)o1 (configuration not stated),53.7% (active)
16,NC(=O)C1CCN(C(=O)c2cc3c(s2)CCCC3)CC1,12% (active)
17,COc1ccc(C2N=C(c3ccccc3)C(C)(C)N2O)cc1 (configuration not stated),-18.6% (inactive)
18,Cn1c(CNC(=O)c2ccccc2F)nnc1SCc1nc2ccccc2c(=O)[nH]1,-4.7% (inactive)
19,Cn1c(/N=C/c2c(O)ccc3ccccc23)nc2ccccc21,-14.8% (inactive)
20,Cc1nn(CCC#N)c2nc(-c3ccccc3)cc(C(F)(F)F)c12,-22.2% (inactive)
21,COc1ccc(Cl)cc1N(C)C(=O)CCNC(=O)Cn1cnc2ccccc2c1=O,-14.6% (inactive)
22,C=CCn1c(=S)[nH]c2nc3c(cc2c1=O)CCCC3,-7.5% (inactive)
23,O=C(O)CC1S/C(=N/N=C/c2ccc(-c3ccccc3[N+](=O)[O-])o2)NC1=O (configuration not stated),-23.4% (inactive)
24,S=C(NCCc1ccccc1)NCCN1CCOCC1,-16.4% (inactive)
25,CCCCCC/C(C)=C1/SC(=S)NC1=O,71.1% (active)

row,SMILES,"activity change, less the hit threshold"
1,CCn1c2ccccc2c2cc(NC(=O)COc3ccccc3)ccc21,-20.7% (inactive)
2,Cc1[nH]c(-c2ccccn2)nc(=S)c1Cl,92% (active)
3,O=[N+]([O-])c1cc(Cl)cc(/C=N/NC(=S)Nc2ccc(S(=O)(=O)N3CCOCC3)cc2)c1O,29.8% (active)
4,O=C(c1cccs1)N1CCN(C23CC4CC(CC(C4)C2)C3)CC1,-10.7% (inactive)
5,O=C1c2nc3cc(-c4ccco4)[nH]n3c(=O)c2CN1Cc1ccccc1,-13.6% (inactive)
6,S=c1[nH]c2cc(Cl)ccc2s1,106% (active)
7,Cc1ccc(NC(=O)c2noc3c2CCC3)cc1C,-19.4% (inactive)
8,COc1ccc(C(=O)Nc2ccc(-n3nncc3C(C)(C)C)cc2)cc1,17.5% (active)
9,Oc1c(N=NC(=S)Nc2ccccc2F)c2ccccc2n1Cc1ccc(Cl)cc1,-13.5% (inactive)
10,Cc1csc(NC(=O)C2C3C=CC(C3)C2C(=O)O)n1 (configuration not stated),-13.2% (inactive)
11,COc1ccc(N2CCN(C(=O)c3ccc(-c4ccccc4)cc3)CC2)cc1,-20% (inactive)
12,Oc1ccc(N=Nc2ccccc2-c2nn[nH]n2)c(O)c1,-0.7% (inactive)
13,CCOC(=O)N1CCN(C(=O)c2ccc(C)c(S(=O)(=O)Nc3ccccc3)c2)CC1,4% (active)
14,COc1ccc(C(=O)c2oc3ccccc3c2N)cc1,-8.5% (inactive)
15,Cc1ccc(C(=O)Nc2sc3c(c2C(=O)O)CCCCC3)o1,-23.9% (inactive)
16,CN(C)NC(=O)C(NC(=O)c1ccc(N)cc1)C12CC3CC(CC(C3)C1)C2 (configuration not stated),-13.9% (inactive)
17,Cc1snnc1C(=O)NC(=S)Nc1ccccc1,30.3% (active)
18,CC(C)Oc1c(Cl)cc(CNC(C)(C)CO)cc1Cl,-18.3% (inactive)
19,CCOc1ccc2[nH]cc(S(=O)(=O)c3ccc(F)cc3)c(=O)c2c1,-19.1% (inactive)
20,O=C(CSc1nnc(SCc2ccccc2)s1)N/N=C/c1ccc(Cl)cc1Cl,-22.9% (inactive)
21,COCCCNC(=O)CCc1nnc(Cc2ccc(-c3ccccc3)cc2)o1,-5.1% (inactive)
22,Clc1ccc(Cc2ccccc2)nn1,-12.9% (inactive)
23,O=C(COc1coc(CN2CCc3ccccc3C2)cc1=O)Nc1cccc(Cl)c1,-26% (inactive)
24,CN(C(=S)NC(=O)c1ccccc1)C1CCCCC1,2% (active)
25,Cc1ccccc1C(=O)NNC(=O)C(=O)Nc1cccc(Cl)c1C,17.7% (active)

row,SMILES,"activity change, less the hit threshold"
1,Cc1ccc(NC(=O)CSc2nnc(C3CC3)n2CC2CCCO2)c(C)c1 (configuration not stated),-18.6% (inactive)
2,c1ccc2oc(-c3ccn[nH]3)cc2c1,-0.3% (inactive)
3,O=C(O)/C=C/c1cn(-c2ccccc2)nc1-c1ccc(-c2ccc([N+](=O)[O-])cc2)o1,-18% (inactive)
4,CC(=O)C1=C(C)NC(=O)NC1/C=C/c1ccccc1 (configuration not stated),-23% (inactive)
5,CCN(C(=O)c1cc2c(=O)[nH]c3ccc(C)cc3c2s1)c1ccccc1F,-7% (inactive)
6,COC(=O)c1c(NC(=O)C(C)(C)C)csc1C,-9.2% (inactive)
7,CCOC(=O)N1CCN(C(=O)c2ccc(Cl)c(S(=O)(=O)Nc3ccccc3)c2)CC1,-3.5% (inactive)
8,CCc1ccccc1N(CC(=O)NC(C)c1ccccc1)S(C)(=O)=O (configuration not stated),-20.5% (inactive)
9,O=C(NC(=S)Nc1ccccc1N1CCCC1)c1cccs1,-17.3% (inactive)
10,COc1ccc(-c2cc(C(F)(F)F)nc(SCC(=O)NCc3cccs3)n2)cc1,-14.1% (inactive)
11,O=C(O)c1cc(N/N=C/c2ccc(-c3ccccc3)cc2)ccc1Cl,-22.4% (inactive)
12,CCN(CC)S(=O)(=O)c1cc(OC)ccc1N=Nc1ccc(O)c2ncccc12,44.8% (active)
13,Cc1ccc2[nH]c(=O)c(C(c3nnnn3C3CCCC3)N3CCCc4ccccc43)cc2c1 (configuration not stated),13.3% (active)
14,Oc1c(Cl)cc(Cl)cc1/C=N/c1ncn[nH]1,23.9% (active)
15,Cc1ccc(CCNC(=O)c2cccc(NC3=NC4CS(=O)(=O)CC4S3)c2)cc1 (configuration not stated),-10.3% (inactive)
16,O=C(c1ccc(CS(=O)c2cccc(Cl)c2)o1)N1CCCCCC1 (configuration not stated),-25.8% (inactive)
17,O=C(COc1ccccc1)NC(=S)N1CCc2ccccc21,2.7% (active)
18,Cn1c(=O)c2c(nc(Cl)n2CC(=O)N2CCCCC2)n(C)c1=O,-22.7% (inactive)
19,O=C(NC(=S)N1CCc2ccccc21)c1ccc(Br)o1,19.1% (active)
20,O=C(O)Cc1sc(-c2ccc(Cl)cc2)nc1-c1ccccc1,-19.7% (inactive)
21,Fc1ccc2c(c1)C(c1ccncc1)=NNC(c1cccnc1)=N2,-6.5% (inactive)
22,CNC(=S)N/N=C/c1cc(Br)cc(Br)c1O,-6.6% (inactive)
